{"source": "PubChem BioAssay (Tox21)", "note": "Results filed as inconclusive are left out. A call without a number means that no potency is given here. Unmarked numbers belong to inactive results. Active and inactive are the calls of the source. The call rests on the fitted dose curve."}
{"assay": "qHTS assay to identify small molecule agonists of H2AX - cell viability counter screen (AID 1224847); further: top concentration of the series differs between compounds; nearly all actives have a fitted effect of over 30% in size", "details": "CHO-K1 viability, CellTiter-Glo luminescence, 3 h; series mostly up to 154 µM", "outline": "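Viability of CHO-K1 (wild type) cells after 3 hr compound exposure was measured by CellTiter-Glo luminescence.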"}
{"compound": "O=C1[C@@H]2[C@H]3CC[C@H](C3)[C@@H]2C(=O)N1CCCCN1CCN(c2ncccn2)CC1", "Potency": "inactive"}
{"compound": "Cc1ccc2c(c1)CCCN2", "Potency": "inactive"}
{"compound": "O=C(NC(Cc1cc(=O)[nH]c2ccccc12)C(=O)O)c1ccc(Cl)cc1", "note": "(centres undefined)", "Potency": "inactive"}
{"compound": "CC(C)(C)C1(CCc2ccc(Cl)cc2)CO1", "note": "(centres undefined)", "Potency": "inactive"}
{"compound": "CC(C)(O)CCc1ccccc1", "Potency": "inactive"}
{"compound": "Cc1ccc(N(CCO)CCO)cc1", "Potency": "inactive"}
{"compound": "CSCC[C@H](NC(=O)[C@H](Cc1c[nH]c2ccccc12)NC(=O)CCNC(=O)OC(C)(C)C)C(=O)N[C@@H](CC(=O)O)C(=O)N[C@@H](Cc1ccccc1)C(N)=O", "Potency": "inactive"}
{"compound": "O=CNNC=O", "Potency": "inactive"}
{"compound": "O=C(O)CO", "Potency": "inactive"}
{"compound": "CCOc1ncc(F)c(=O)[nH]1", "Potency": "inactive"}
{"compound": "O=C(O)CNC(=O)c1ccccc1I", "Potency": "inactive"}
{"compound": "Cc1cc(CCC(=O)OCCOCCOCCOC(=O)CCc2cc(C)c(O)c(C(C)(C)C)c2)cc(C(C)(C)C)c1O", "Potency": "inactive"}
{"compound": "COc1cc(C(C)=O)ccc1OCCCN1CCC(c2noc3cc(F)ccc23)CC1", "Potency": "inactive"}
{"compound": "Nc1ccn([C@H]2CS[C@@H](CO)O2)c(=O)n1", "Potency": "inactive"}
{"compound": "CC(C)(C(=O)c1cccnc1)c1cccnc1", "Potency": "inactive"}
{"compound": "C[C@@H]1C[C@H]2[C@@H]3CCC4=CC(=O)C=C[C@]4(C)[C@@]3(F)[C@@H](O)C[C@]2(C)[C@@]1(O)C(=O)COP(=O)(O)O", "Potency": "inactive"}
{"compound": "Cc1ccc(S(=O)(=O)NC(=O)NC2CCCCC2)cc1", "Potency": "inactive"}
{"compound": "COC(=O)Nc1nc2ccc(C(=O)C3CC3)cc2[nH]1", "Potency": "inactive"}
{"compound": "O=S(=O)(O)CO", "Potency": "inactive"}
{"compound": "FC(F)(F)C(F)(F)C(F)(F)C(F)(F)CCI", "Potency": "inactive"}
{"compound": "CCCCCCOC(=O)CCCCC", "Potency": "inactive"}
{"compound": "O=C(O)CCC(=O)c1ccc(-c2ccccc2)cc1", "Potency": "inactive"}
{"compound": "CCC(CO)(CO)CO", "Potency": "inactive"}
{"compound": "C=CCOC(=O)COCCC(C)C", "Potency": "inactive"}
{"compound": "CCOC(=O)C(C)O", "note": "(centres undefined)", "Potency": "inactive"}
{"compound": "CCCCCCCC/C=C/C(=O)O", "Potency": "inactive"}
{"compound": "CCCCCCC(CO)CCCC", "note": "(centres undefined)", "Potency": "inactive"}
{"compound": "Nc1nc(-c2ccc([N+](=O)[O-])cc2)cs1", "Potency": "inactive"}
{"compound": "COC(OC)OC", "Potency": "inactive"}
{"compound": "O=c1[nH]c2cc(C(F)(F)F)c(N3CCOCC3)cc2n(CP(=O)(O)O)c1=O", "Potency": "inactive"}
{"compound": "CCCCCCCCCCCCCCN(C)C", "activity change, negative = cytotoxicity": "0.248% [at 31.6 µM]"}
{"compound": "CCC(Cl)CC(Cl)C(Cl)C(Cl)C(Cl)C(C)Cl", "note": "(centres undefined)", "activity change, negative = cytotoxicity": "-5.22% [at 31.6 µM]"}
{"compound": "CCCCCCCCCCCCCCCC(=O)OCC", "Potency": "inactive"}
{"compound": "COc1ccc(CCN(C)CCCN2CCc3cc(OC)c(OC)cc3CC2=O)cc1OC", "Potency": "inactive"}
{"compound": "CCCCC[C@H](O)/C=C/[C@H]1[C@H](O)CC(=O)[C@@H]1C/C=C\\CCCC(=O)O", "Potency": "inactive"}
{"compound": "CCCC(=O)OC(=O)CCC", "Potency": "inactive"}
{"compound": "CC[C@H]1OC(=O)[C@H](C)[C@@H](O[C@H]2C[C@@](C)(OC)[C@@H](O)[C@H](C)O2)[C@H](C)[C@@H](O[C@@H]2O[C@H](C)C[C@H](N(C)C)[C@H]2O)[C@](C)(O)C[C@@H](C)CN(C)[C@H](C)[C@@H](O)[C@]1(C)O", "Potency": "inactive"}
{"compound": "NC(=O)CCCCC(N)=O", "Potency": "inactive"}
{"compound": "CCCCCCCCCCCCCOC(=O)CCSCCC(=O)OCCCCCCCCCCCCC", "activity change, negative = cytotoxicity": "-1.78% [at 31.6 µM]"}
